From PubChem BioAssay (EPA / NIEHS) come the findings set out here.

Molecules are shown by their SMILES. Some compounds were tested as several samples or in several runs, with calls that do not always agree. The source made the active and inactive calls. How the source made its calls: active means hit-call score of the fitted dose curve at least 0.9, where 1 is the maximum; inactive means score below 0.9.

The AC50 is the concentration giving half of the maximal activity seen.

A short description of the assay: ATG_M_06_CIS: Attagene CIS-FACTORIAL HepG2 Assay for M06 Transcription Factor (Internal Marker) (AID 2282950). The settings on record: HepG2 Attagene CIS-FACTORIAL M06 internal marker reporter; actives raise or lower the signal. As for the experimental part: ATG_CIS is a cell-based, multiplexed-readout assay that uses HepG2, a human liver cell line, with measurements taken at 24 hours after chemical dosing in a 24-well plate.ATG_M_06_CIS is one of 52 assay component(s) measured or calculated from the ATG_CIS assay. It is designed to make measurements of mRNA induction, a form of inducible reporter, as detected with fluorescence intensity signals by Reverse transcription polymerase chain reaction (RT-PCR) and Capillary electrophoresis technology.Data from the assay component ATG_M_06_CIS was analyzed into 1 assay endpoint. This assay endpoint, ATG_M_06_CIS, was analyzed with bidirectional fitting relative to DMSO as the negative control and baseline of activity. Using a type of inducible reporter, measures of mRNA for gain or loss-of-signal activity can be used to understand the background control at the transcription factor-level as they relate to the gene . Furthermore, this assay endpoint can be referred to as a secondary readout, because this assay has produced multiple assay endpoints where this one serves a background control function. To generalize the intended target to other relatable targets, this assay endpoint is annotated to the background measurement intended target family, where the subfamily is internal marker.
Human liver HepG2 cells are transiently transfected with multiple reporter transcription units (MRTUs) in 6-well plates using FuGene 6 reagent (Roche; 3 ml FuGene/1 mg DNA). The MRTU constructs are regulated by a cis-regulating element (promoter). […] A major difference between the CIS and TRANS system is that in CIS activities of endogenous TFs are measured, whereas the TRANS assay evaluates changes in activities of exogenous, chimeric NR-Gal4 proteins. […] At the end of 24 hour incubation, total RNA was isolated using TriZol reagent (Invitrogen). The isolated RNA is then reverse-transcribed using oligo(dT) primer and Mo-MLV reverse transcriptase (Invitrogen) with DNAse I (Ambion) treatment for 30 min. The one-tenth of the produced cDNA was amplified by PCR using Taq DNA polymerase (Invitrogen) and two reporter sequence-specific primers. The PCR products were fluorescently labeled by primer extension with 6-arboxyfluorescein (6-FAM) 5'-labeled reporter sequence-specific primer (2 min at 95 C, 20 s at 68 C and 10 min at 72 C) and these products were digested with 5U of HpaI (New England Biolabs) for 2h at 37 C. The fragments were purified using Qiaquick PCR columns (Qiagen), analyzed on an ABI 3130xL genetic analyzer (Applied Biosystems) with peak positions identified by using a set of X-rhodamine (ROX)-labeled MapMarker1000 molecular weight standards (BioVentures). The raw capillary electrophoresis data was processed using Attagraph software (Attagene).
As to `ClC(Cl)=C(Cl)C(Cl)=C(Cl)Cl`, the compound was classed as inactive. On the same count and under the same terms, the value for `CC(C)(c1ccc(OCC2CO2)cc1)c1ccc(OCC2CO2)cc1` (stereo not given) was “inactive”; that for `O=CC=O` was “inactive”.

`CCC(=O)c1ccccc1`: the compound was called inactive. The same measure, in the same setting: for `Nc1ccc(-c2ccc(N)c(Cl)c2)cc1Cl` the value was “inactive”; for `NC(=O)O`, “inactive”.

With `C[C@]12CCC(=O)C[C@@H]1CC[C@@H]1[C@@H]2CC[C@]2(C)[C@@H](O)CC[C@@H]12`, the call was inactive.

Regarding `CCOC(=O)/C=C(C)/C=C/C[C@@H](C)CCCC(C)C`, the compound was classed as inactive. Regarding `CCCCP(CCCC)CCCC`, the outcome was inactive.

As for `Nc1ccc(N=Nc2ccc(-c3ccc(N=Nc4c(S(=O)(=O)O)cc5cc(S(=O)(=O)O)c(N=Nc6ccccc6)c(O)c5c4N)cc3)cc2)c(N)c1`, the outcome was inactive.

Consider `Clc1ccc(COC(Cn2ccnc2)c2ccc(Cl)cc2Cl)cc1` (stereo not given), for which the result was inactive. As to `C[C@@H](Oc1ccc(Cl)cc1Cl)C(=O)O`, the result was inactive. The same measure, in the same setting: for `COc1ccc(C=O)cc1` the value was “inactive”; for `CN(C)P(=O)(N(C)C)N(C)C`, “inactive”.

In the case of `CCC(=O)C(CC(C)N(C)C)(c1ccccc1)c1ccccc1` (stereo not given), the outcome was inactive. The same measure, in the same setting: the value for `CCc1ccccc1C` was “inactive”; that for `COP(=S)(OC)Oc1ccc(Sc2ccc(OP(=S)(OC)OC)cc2)cc1` was “inactive”. The same measure, in the same setting: the value for `CNC(=O)O/N=C/C(C)(C)S(C)=O` (stereo not given) was “inactive”. On the same count and under the same terms, for `COc1ccc(C=O)cc1OC` the value was “inactive”; for `Cc1ccc2ccccc2c1C`, “inactive”. For `CC12CC1(C)C(=O)N(c1cc(Cl)cc(Cl)c1)C2=O` (stereo not given), the outcome was inactive. For the compound `CCCCCCCCc1ccc(O)cc1`, the outcome was inactive. Still for that read-out and setting: for `O=C(NCO)NCO` the value was “inactive”. Still for that read-out and setting: for `CCc1ccccc1N` the value was “inactive”. Same read-out and setting: the value for `O=C(O)C(F)(F)C(F)(F)C(F)(F)C(F)(F)C(F)(F)C(F)(F)F` was “inactive”. For the compound `CCN1CCC2(CC1)COc1cc3c(cc12)N(C(=O)c1ccc(-c2ccc(-c4nnc(C)o4)cc2C)cc1)CC3`, the compound was called inactive. Regarding `O=C(Cc1ccccc1)c1ccccc1`, the result was inactive. Still for that read-out and setting: the value for `COc1cc(-c2ccc(N)c(OC)c2)ccc1N` was “inactive”. Same read-out and setting: for `CCC(C)c1cccc(C(C)CC)c1O` (stereo not given) the value was “inactive”.

Turning to `CCC[CH2][Sn]([CH2]CCC)([CH2]CCC)[O]C(=O)c1ccccc1`, the result was inactive. Same read-out and setting: for `Cn1sc(Cl)cc1=O` the value was “inactive”; for `C[C@]12CC[C@H](O)CC1=CC[C@@H]1[C@@H]2CC[C@]2(C)C(=O)CC[C@@H]12`, “inactive”; for `Cc1ccccc1C(=O)Nc1cccc(OC(C)C)c1`, “inactive”. Still for that read-out and setting: the value for `Nc1cccc2ccccc12` was “inactive”. With `O=C(O)C(F)(F)C(F)(F)C(F)(F)C(F)(F)C(F)(F)C(F)(F)C(F)(F)C(F)(F)C(F)(F)C(F)(F)F`, the outcome was inactive and the AC50 is 76.2 µM (active). Take `Clc1ccc(C2(Cn3cncn3)CC(Br)CO2)c(Cl)c1` (stereo not given): the compound was called inactive.

Consider `Nc1cccc(Cl)c1`, for which the compound was called inactive.

Take `CC(C)C1CCC(Cc2ccc(Cl)cc2)C1(O)Cn1cncn1` (stereo not given): the outcome was inactive. On the same count and under the same terms, for `CCOC(=O)Nc1cccc(OC(=O)Nc2ccccc2)c1` the value was “inactive”.
